Drawing on PubChem BioAssay (EPA / NIEHS), this text covers outcome and AC50 for four compounds.

Assay [1] in a line: ATG_E_Box_CIS: Attagene CIS-FACTORIAL HepG2 Assay for human Enhancer Box (E-box) (AID 2282936). Particulars: HepG2 E-box cis-reporter transcription, actives raise or lower the signal. The method, boiled down:
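DMSO served as negative control and baseline for bidirectional fitting. Human hepatoma HepG2 cells, transiently transfected with cis-reporter constructs, were dosed 24 h; reporter mRNA read by RT-PCR and capillary electrophoresis.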

Assay [2] can be described thus: ATG_M_61_CIS: Attagene CIS-FACTORIAL HepG2 Assay for M61 Transcription Factor (Internal Marker) (AID 2282937). Particulars: HepG2 Attagene CIS-FACTORIAL M61 internal marker reporter; actives raise or lower the signal. The method, boiled down:
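HepG2 cells transiently transfected with cis-element-driven multiple reporter transcription units, dosed for 24 h. Reporter mRNA measured by RT-PCR, 6-FAM primer-extension labelling, HpaI digestion and capillary electrophoresis; bidirectional fit versus DMSO baseline.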

Assay [3] is described as follows: ATG_EGR_CIS: Attagene CIS-FACTORIAL HepG2 Assay for human Early Growth Response 1 (EGR1) (AID 2282938). The note with it: HepG2 Attagene CIS-FACTORIAL EGR reporter mRNA; actives raise or lower the signal. In short, it runs like this: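 HepG2 cells transiently transfected with cis-promoter-driven multiplexed reporter transcription units; reporter mRNA measured 24 h after compound dosing by RT-PCR, 6-FAM primer extension, HpaI digestion and capillary electrophoresis. Bidirectional fit versus DMSO baseline.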

Assay [4] can be described thus: ATG_M_19_CIS: Attagene CIS-FACTORIAL HepG2 Assay for M19 Transcription Factor (Internal Marker) (AID 2282939). Particulars: HepG2 Attagene CIS-FACTORIAL M19 internal marker reporter; actives raise or lower the signal. In short, it runs like this:
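Chemical-treated HepG2 (24 h) with MRTU constructs; reporter transcripts detected by fluorescent RT-PCR fragment analysis on capillary electrophoresis. Internal background marker, DMSO as baseline.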

Assay [5] in a line: ATG_ERE_CIS: Attagene CIS-FACTORIAL HepG2 Assay for Estrogen Response Element (ERE) (AID 2282940). The note with it: HepG2 ERE cis-reporter, Attagene RNA transcript; actives raise or lower the signal. In short, it runs like this:
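Human liver cells (HepG2) bearing transiently transfected, promoter-regulated reporter units were exposed 24 h. Reporter mRNA induction was detected by capillary electrophoresis of labelled RT-PCR products and fitted bidirectionally to DMSO.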

Assay [6] can be described thus: ATG_Ets_CIS: Attagene CIS-FACTORIAL HepG2 Assay for human Erythroblast Transformation Specific (ETS) (AID 2282941). The note with it: HepG2 ETS cis-reporter transcription, actives raise or lower the signal. In short, it runs like this: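 Steps: transfect HepG2 with multiple reporter units; treat compound 24 h; isolate RNA, DNase-treat, reverse-transcribe; PCR-amplify, label with 6-FAM, digest with HpaI; separate by capillary electrophoresis. Activity fitted both directions versus DMSO.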

Assay [7] addresses Hepatocyte nuclear factor 3-beta (Homo sapiens) (UniProt Q9Y261). Nature of the assay: ATG_FoxA2_CIS: Attagene CIS-FACTORIAL HepG2 Assay for human Forkhead box A2 (FOXA2) (AID 2282942). Particulars: HepG2 cis-reporter transcription factor activity, 24 h; actives raise or lower the signal. In short, it runs like this:
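HepG2 cells transiently transfected with multiple cis-regulated reporter transcription units, dosed for 24 h. Reporter mRNA measured by RT-PCR, 6-FAM labelling, HpaI digestion and capillary electrophoresis; bidirectional fitting against DMSO baseline.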

A short description of assay [8]: ATG_FoxO_CIS: Attagene CIS-FACTORIAL HepG2 Assay for human Forkhead box O (FoxO) (AID 2282943). Particulars: HepG2 Attagene cis-reporter, FoxO element, mRNA; actives raise or lower the signal. The method, boiled down:
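HepG2, transient MRTU transfection (cis element, endogenous TFs). Dose 24 h. TriZol RNA → oligo(dT) RT → PCR → 6-FAM primer extension → HpaI cut → CE. Gain/loss vs DMSO.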

A short description of assay [9]: ATG_GATA_CIS: Attagene CIS-FACTORIAL HepG2 Assay for human GATA Binding Protein (AID 2282944). The note with it: HepG2 GATA cis-element reporter, Attagene multiplex mRNA; actives raise or lower the signal. In short, it runs like this: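 Transfected cis-reporter HepG2 cells were treated with chemicals for 24 hours. Total RNA was then converted to cDNA, amplified with reporter-specific primers and analysed by fluorescent capillary electrophoresis, using DMSO-treated wells as baseline.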

The nature of assay [10]: ATG_GLI_CIS: Attagene CIS-FACTORIAL HepG2 Assay for human Zinc Finger Protein GLI1 (AID 2282945). The note with it: HepG2, Attagene cis-factorial reporter mRNA, GLI element; actives raise or lower the signal. In short, it runs like this: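 Bidirectional curve fits relative to DMSO, using reporter mRNA levels from RT-PCR plus capillary electrophoresis. Cells were HepG2 transiently carrying cis-regulated reporter constructs, harvested 24 h after dosing.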

For assay [11], the target named is Bile acid receptor (Homo sapiens) (UniProt Q96RI1). Nature of the assay: ATG_IR1_CIS: Attagene CIS-FACTORIAL HepG2 Assay for human Nuclear Receptor Subfamily 1 Group H Member 4 (NR1H4), IR1 submotif (AID 2282946). Particulars: IR1 reporter transcription, actives raise or lower the signal. The method, boiled down:
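Cells (human HepG2) carry transiently transfected cis-promoter reporter transcription units. Compounds are incubated 24 h, total RNA is reverse-transcribed and amplified, and labelled fragments are resolved by capillary electrophoresis. Curves use DMSO as baseline.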

Assay [12] is described as follows: ATG_GRE_CIS: Attagene CIS-FACTORIAL HepG2 Assay for human Glucocorticoid Response Elements (GRE) (AID 2282947). Particulars: HepG2 GRE cis-reporter, Attagene multiplex mRNA; actives raise or lower the signal. The method, boiled down: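 Assay uses human hepatoma HepG2 cells transfected with cis-promoter reporter units, exposed 24 h. mRNA from reporters detected by RT-PCR plus capillary electrophoresis; DMSO serves as negative control and baseline.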

A short description of assay [13]: ATG_ISRE_CIS: Attagene CIS-FACTORIAL HepG2 Assay for human Interferon Regulatory Factor 1 (IRF1) binding to an Interferon-Stimulated Response Element (ISRE) (AID 2282948). Particulars: HepG2 ISRE cis-reporter (Attagene), mRNA transcription readout; actives raise or lower the signal. The method, boiled down: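 Transfected HepG2 (multiple reporter transcription units, cis elements) dosed 24 h. RNA → oligo(dT) RT → PCR → 6-FAM primer extension → HpaI → CE. DMSO = negative control/baseline.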

Assay [14] in a line: ATG_M_32_CIS: Attagene CIS-FACTORIAL HepG2 Assay for M32 Transcription Factor (Internal Marker) (AID 2282949).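 Also: background control marker of the multiplexed CIS panel rather than a real target.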 Particulars: HepG2 Attagene cis-factorial M32 reporter, mRNA; actives raise or lower the signal. The method, boiled down: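 Internal background marker read-out: RT-PCR/capillary electrophoresis fluorescence of reporter transcripts from transiently transfected HepG2 cells after 24 h chemical exposure. Activity fitted bidirectionally relative to DMSO negative control.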

Assay [15] is described as follows: ATG_M_06_CIS: Attagene CIS-FACTORIAL HepG2 Assay for M06 Transcription Factor (Internal Marker) (AID 2282950). Particulars: HepG2 Attagene CIS-FACTORIAL M06 internal marker reporter; actives raise or lower the signal. The method, boiled down: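 Cells (HepG2, transiently carrying cis-driven reporter units) receive chemical for 24 h before RNA isolation. Reporter cDNA is PCR-amplified, FAM-labelled by primer extension, HpaI-digested and sized on a capillary analyser.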

Assay [16] deals with Hypoxia-inducible factor 1-alpha (Homo sapiens) (UniProt Q16665). Nature of the assay: ATG_HIF1a_CIS: Attagene CIS-FACTORIAL HepG2 Assay for human Hypoxia Inducible Factor 1 (HIF1A) (AID 2282951). Particulars: HepG2 Attagene cis-factorial HIF1a reporter transcription; actives raise or lower the signal. The method, boiled down:
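HepG2 cells transiently transfected with multiplexed cis-promoter reporter units; reporter mRNA read 24 h after dosing by RT-PCR, 6-FAM primer-extension labelling, HpaI digestion and capillary electrophoresis. Bidirectional fit versus DMSO baseline.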

Assay [17] addresses Hepatocyte nuclear factor 6 (Homo sapiens) (UniProt Q9UBC0). Nature of the assay: ATG_HNF6_CIS: Attagene CIS-FACTORIAL HepG2 Assay for human Hepatocyte Nuclear Factor 6 (HNF6) (AID 2282952). The note with it: HepG2 Attagene cis-factorial HNF6 reporter transcription; actives raise or lower the signal. In short, it runs like this:
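Cells are HepG2 carrying transiently transfected cis-promoter reporter units. Treatment lasts 24 h, after which reporter transcripts are reverse-transcribed, amplified, FAM-labelled and sized by capillary electrophoresis. DMSO serves as baseline.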

Assay [18] concerns the target Heat shock factor protein 1 (Homo sapiens) (UniProt Q00613). Nature of the assay: ATG_HSE_CIS: Attagene CIS-FACTORIAL HepG2 Assay for human Heat Shock Transcription Factor 1 (HSE) (AID 2282953). The note with it: HepG2 HSE cis-reporter, Attagene RNA transcription; actives raise or lower the signal. In short, it runs like this: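 Liver-derived HepG2 cells carry transiently introduced multiple reporter units governed by cis promoters. Reporter RNA measured 24 h post-dose through reverse transcription, PCR amplification, fluorescent labelling and capillary electrophoresis, normalised to DMSO.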

Assay [19] in a line: ATG_MRE_CIS: Attagene CIS-FACTORIAL HepG2 Assay for human Metal Responsive Element (MRE) (AID 2282954). Particulars: HepG2 MRE cis-reporter transcription, Attagene multiplex; actives raise or lower the signal. The method, boiled down: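 After a 24 h chemical exposure, transiently transfected HepG2 cells yield RNA whose reporter sequences are amplified, FAM-labelled and sized by capillary electrophoresis. Curves are fitted bidirectionally relative to DMSO.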

Assay [20] can be described thus: ATG_PBREM_CIS: Attagene CIS-FACTORIAL HepG2 Assay for human Phenobarbital-responsive Enhancer Module (PBREM) (AID 2282955). Particulars: HepG2 PBREM cis-reporter, Attagene multiplexed transcription; actives raise or lower the signal. The method, boiled down:
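HepG2 cells transiently transfected with multiple cis-regulated reporter transcription units; endogenous factor activity at the PBREM element measured as reporter mRNA 24 h after dosing, via RT-PCR and capillary electrophoresis of fluorescent fragments; bidirectional fitting versus DMSO.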

Structures are written as SMILES. Activity calls are given as the source filed them. The calls were made as follows: active = hit-call score of the fitted dose curve at least 0.9, where 1 is the maximum; inactive = score below 0.9.

Chain of Hepatocyte nuclear factor 6 (Homo sapiens) (Q9UBC0 whole entry, looked up): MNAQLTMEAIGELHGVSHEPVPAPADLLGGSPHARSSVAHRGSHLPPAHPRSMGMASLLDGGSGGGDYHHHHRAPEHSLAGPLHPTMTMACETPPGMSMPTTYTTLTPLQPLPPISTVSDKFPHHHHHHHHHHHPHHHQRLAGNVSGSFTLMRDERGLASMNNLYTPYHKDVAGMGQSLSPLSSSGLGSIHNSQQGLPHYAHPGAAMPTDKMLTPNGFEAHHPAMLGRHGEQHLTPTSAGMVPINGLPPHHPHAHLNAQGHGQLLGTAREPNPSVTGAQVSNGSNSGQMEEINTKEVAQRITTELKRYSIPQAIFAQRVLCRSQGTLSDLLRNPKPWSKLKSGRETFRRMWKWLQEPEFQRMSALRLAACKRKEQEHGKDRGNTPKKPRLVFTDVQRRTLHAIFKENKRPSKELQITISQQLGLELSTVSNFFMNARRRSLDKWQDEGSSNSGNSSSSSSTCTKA
Chain of Hypoxia-inducible factor 1-alpha (Homo sapiens) (Q16665 whole entry, looked up): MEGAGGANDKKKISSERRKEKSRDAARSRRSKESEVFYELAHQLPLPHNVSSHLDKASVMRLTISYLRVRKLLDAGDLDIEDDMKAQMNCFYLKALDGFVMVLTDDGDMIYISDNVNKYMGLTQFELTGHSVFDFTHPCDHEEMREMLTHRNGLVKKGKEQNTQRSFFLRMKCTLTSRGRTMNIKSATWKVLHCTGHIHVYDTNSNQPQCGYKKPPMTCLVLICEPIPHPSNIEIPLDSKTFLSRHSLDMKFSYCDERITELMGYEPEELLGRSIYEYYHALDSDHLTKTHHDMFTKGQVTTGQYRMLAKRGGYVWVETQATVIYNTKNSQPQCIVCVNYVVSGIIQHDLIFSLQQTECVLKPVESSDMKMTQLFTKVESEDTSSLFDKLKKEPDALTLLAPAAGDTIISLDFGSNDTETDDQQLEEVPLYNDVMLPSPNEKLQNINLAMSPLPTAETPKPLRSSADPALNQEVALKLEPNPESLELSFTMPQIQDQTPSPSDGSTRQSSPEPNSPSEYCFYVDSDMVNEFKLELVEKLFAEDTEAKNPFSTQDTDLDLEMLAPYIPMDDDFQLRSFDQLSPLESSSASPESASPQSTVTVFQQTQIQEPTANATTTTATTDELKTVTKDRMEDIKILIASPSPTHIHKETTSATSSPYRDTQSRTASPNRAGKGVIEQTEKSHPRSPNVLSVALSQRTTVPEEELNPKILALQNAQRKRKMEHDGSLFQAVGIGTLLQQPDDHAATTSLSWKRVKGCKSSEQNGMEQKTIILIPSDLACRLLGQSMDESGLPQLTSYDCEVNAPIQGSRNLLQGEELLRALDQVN
Chain of Hepatocyte nuclear factor 3-beta (Homo sapiens) (Q9Y261 whole entry, looked up): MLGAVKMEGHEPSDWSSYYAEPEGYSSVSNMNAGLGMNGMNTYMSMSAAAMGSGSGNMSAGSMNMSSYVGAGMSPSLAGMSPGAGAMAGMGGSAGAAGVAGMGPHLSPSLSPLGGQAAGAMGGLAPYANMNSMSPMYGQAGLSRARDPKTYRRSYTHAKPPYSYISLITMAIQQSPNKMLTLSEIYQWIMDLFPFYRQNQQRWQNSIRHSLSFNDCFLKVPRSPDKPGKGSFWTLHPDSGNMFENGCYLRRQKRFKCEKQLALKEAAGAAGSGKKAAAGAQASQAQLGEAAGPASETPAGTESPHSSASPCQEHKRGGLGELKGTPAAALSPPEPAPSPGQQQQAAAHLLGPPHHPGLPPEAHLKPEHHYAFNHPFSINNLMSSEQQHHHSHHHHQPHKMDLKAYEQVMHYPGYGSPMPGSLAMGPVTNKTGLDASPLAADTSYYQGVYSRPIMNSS
Chain of Heat shock factor protein 1 (Homo sapiens) (Q00613 whole entry, looked up): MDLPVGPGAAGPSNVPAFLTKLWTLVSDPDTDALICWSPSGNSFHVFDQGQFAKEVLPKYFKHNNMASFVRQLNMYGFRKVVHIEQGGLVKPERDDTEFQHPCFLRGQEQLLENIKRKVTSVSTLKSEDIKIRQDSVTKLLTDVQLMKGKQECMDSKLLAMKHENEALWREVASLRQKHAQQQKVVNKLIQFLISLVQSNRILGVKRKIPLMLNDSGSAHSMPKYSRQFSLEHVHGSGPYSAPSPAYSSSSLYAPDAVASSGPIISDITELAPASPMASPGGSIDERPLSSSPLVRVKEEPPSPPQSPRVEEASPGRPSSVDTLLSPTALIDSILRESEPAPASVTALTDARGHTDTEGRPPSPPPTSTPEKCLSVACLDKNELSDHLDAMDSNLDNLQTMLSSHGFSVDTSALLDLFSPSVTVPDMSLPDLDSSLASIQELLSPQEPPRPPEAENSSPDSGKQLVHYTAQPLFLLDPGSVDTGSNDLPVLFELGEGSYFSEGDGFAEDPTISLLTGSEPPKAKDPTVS
Chain of Bile acid receptor (Homo sapiens) (Q96RI1 whole entry, looked up, the tested form may be a part): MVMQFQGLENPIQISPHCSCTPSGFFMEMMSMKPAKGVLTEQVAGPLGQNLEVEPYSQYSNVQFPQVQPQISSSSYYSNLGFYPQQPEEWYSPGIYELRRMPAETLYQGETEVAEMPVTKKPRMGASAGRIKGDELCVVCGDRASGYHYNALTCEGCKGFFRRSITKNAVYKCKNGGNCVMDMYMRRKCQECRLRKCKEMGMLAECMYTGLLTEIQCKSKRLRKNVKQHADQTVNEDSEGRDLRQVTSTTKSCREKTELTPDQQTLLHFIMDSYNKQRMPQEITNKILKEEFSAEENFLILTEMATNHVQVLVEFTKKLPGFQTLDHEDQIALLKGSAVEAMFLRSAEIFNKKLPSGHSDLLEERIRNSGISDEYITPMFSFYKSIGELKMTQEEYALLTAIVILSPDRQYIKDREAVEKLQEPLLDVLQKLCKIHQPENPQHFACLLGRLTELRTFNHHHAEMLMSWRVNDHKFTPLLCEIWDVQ

Regarding `CC(C)(C)c1n[nH]c(=O)n(N)c1=O`, the outcome in assay [1], in assay [2], in assay [3], in [4], in [5] and in [6] was inactive. For the same compound, the compound was called inactive in assay [7], in [8], in assay [9], in assay [10], in assay [11] and in assay [12]. Moreover, the call in [13], in [14], in assay [15], in assay [16], in [17] and in assay [18] was inactive. Also, in assay [19], the outcome was inactive.
`CC(C)c1ccc2c(c1)CC[C@H]1[C@](C)(CN)CCC[C@]21C`: the result in assay [1], in assay [2], in [4], in assay [5], in [6] and in assay [7] was inactive. Besides, the outcome in assay [8], in assay [10], in assay [11], in [12], in assay [13] and in assay [14] was inactive. Moreover, the compound was called inactive in [15] and in assay [17]. Besides, the AC50 is 5.35 µM (active) in assay [3], 5.79 µM (active) in assay [9], 6.29 µM (active) in assay [18] and 5.77 µM (active) in assay [19].
As for `CC(C)(C)c1ccc(-c2ccc(C(C)(C)C)cc2)cc1`, the outcome in [1], in assay [2], in [3], in assay [4], in assay [5] and in [6] was inactive. In addition, the outcome in assay [7], in assay [8], in assay [9], in assay [10], in assay [11] and in assay [12] was inactive. Also, the result in assay [13], in assay [14], in assay [15], in assay [16], in [17] and in assay [19] was inactive. In addition, in [20], the result was inactive.
For `OCCCS`, the result in assay [1], in [2], in assay [3], in assay [4], in [5] and in [6] was inactive. The compound was called inactive in assay [7], in assay [8], in [9], in assay [10], in assay [11] and in assay [12]. The result in assay [13], in assay [14], in [15], in assay [16], in assay [17] and in assay [18] was inactive. Also, the call in assay [19] and in [20] was inactive.
